Screens deposited in PubChem by several laboratories.
An excerpt weighted towards active compounds, which were near 2.1% of everything screened.
Rce1 inh: blocks yeast Ras-converting enzyme; Q03530; yeast membranes, quenched prenylated peptide cleavage fluorescence; calls only; 290,000 compounds, 0.27% hits;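 active = fall in fluorescence gain of 50% or more versus controls, with final raw signal at or below 3038400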;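 note: plate controls were neutral control wells for no effect and wells lacking membranes for full effect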
PLC-beta3 inh: inhibitors of human phospholipase C beta3. Q01970. Purified PLC-beta3, fluorogenic substrate, fluorescence. inhibition, % at 12.2 µM. 370,000 compounds, 0.18% hits. AID 720704; in the data active = inhibition above about 11%;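 note: 0% = median of compound wells on plate and 100% = full blocker control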
Target sequence (Q01970 whole entry, looked up): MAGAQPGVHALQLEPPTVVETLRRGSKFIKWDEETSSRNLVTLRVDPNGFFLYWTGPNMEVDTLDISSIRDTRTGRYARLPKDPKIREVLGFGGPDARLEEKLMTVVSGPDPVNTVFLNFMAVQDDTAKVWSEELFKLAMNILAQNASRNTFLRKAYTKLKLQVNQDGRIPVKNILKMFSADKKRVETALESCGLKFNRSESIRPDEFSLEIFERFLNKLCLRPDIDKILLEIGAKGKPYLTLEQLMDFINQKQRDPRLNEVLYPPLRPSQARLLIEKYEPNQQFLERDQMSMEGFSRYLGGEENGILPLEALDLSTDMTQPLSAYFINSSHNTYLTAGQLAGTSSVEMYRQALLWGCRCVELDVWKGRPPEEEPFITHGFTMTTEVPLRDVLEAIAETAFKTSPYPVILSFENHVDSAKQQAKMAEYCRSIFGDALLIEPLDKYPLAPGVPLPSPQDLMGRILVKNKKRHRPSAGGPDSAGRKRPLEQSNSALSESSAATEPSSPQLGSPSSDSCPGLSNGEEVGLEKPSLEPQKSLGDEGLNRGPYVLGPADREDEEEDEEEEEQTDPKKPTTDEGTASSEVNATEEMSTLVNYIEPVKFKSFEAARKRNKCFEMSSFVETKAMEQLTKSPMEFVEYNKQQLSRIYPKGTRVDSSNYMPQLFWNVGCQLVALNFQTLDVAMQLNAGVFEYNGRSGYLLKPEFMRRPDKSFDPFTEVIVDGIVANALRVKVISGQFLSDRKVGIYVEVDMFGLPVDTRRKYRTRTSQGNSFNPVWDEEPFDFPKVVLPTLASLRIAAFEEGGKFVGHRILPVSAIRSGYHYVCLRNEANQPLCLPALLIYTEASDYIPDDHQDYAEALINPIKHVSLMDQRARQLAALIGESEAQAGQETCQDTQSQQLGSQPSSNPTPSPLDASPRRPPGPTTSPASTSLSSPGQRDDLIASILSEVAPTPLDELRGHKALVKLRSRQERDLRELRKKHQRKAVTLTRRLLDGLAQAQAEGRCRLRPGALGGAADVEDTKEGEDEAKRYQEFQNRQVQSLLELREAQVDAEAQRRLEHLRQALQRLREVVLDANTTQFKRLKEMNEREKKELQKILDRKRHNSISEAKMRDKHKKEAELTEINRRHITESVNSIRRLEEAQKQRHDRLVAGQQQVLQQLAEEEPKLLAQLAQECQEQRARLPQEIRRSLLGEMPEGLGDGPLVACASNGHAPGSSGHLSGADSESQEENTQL
PLCg1 inh: PLC-gamma1 (human) inhibition, primary screen; P19174; purified PLC-gamma1, fluorogenic substrate, fluorescence; inhibition, % at 12.2 µM; 370,000 compounds, 0.84% hits; AID 720700; in the data active = inhibition above about 9.5%
ADAM10 inh: ADAM10 inhibition, QFRET primary screen; O14672; 370,000 compounds, 0.62% hits; recombinant ADAM10, EDANS/DABCYL FRET peptide cleavage, 3 h; inhibition, % at 7 µM; AID 720582;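 active = inhibition above a per-campaign cutoff equal to the mean of compounds falling between control-based bounds plus 3 SD, cut at about 20% in these data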;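 note: 0% = DMSO wells while the 100% control is not disclosed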
ADAM17 inh: inhibits human ADAM17; P78536; recombinant ADAM17, EDANS/DABCYL FRET peptide cleavage; inhibition, % at 6.95 µM; 370,000 compounds, 0.83% hits; AID 720648;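 active = inhibition above the mean of compounds lying between control limits plus 3 SD, set per campaign, cut at about 8.5% in these data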;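 note: 0% = DMSO-only wells as the low control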
ADAM10 counter: ADAM10 inhibition, counter-screen for ADAM17 exosite hits; inhibition, % at 6.95 µM; 2,900 compounds, 47% hits; recombinant ADAM10, EDANS/DABCYL FRET peptide cleavage, 3 h; shares compounds with ADAM17 inh;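 active = mean inhibition over the triplicate runs exceeds the activity threshold set in the earlier primary screen, cut at about 20% in these data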;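 note: 0% = DMSO wells and 100% = marimastat wells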
ADAM17 confirm: confirmation of inhibitors of human ADAM17; shares compounds with ADAM17 inh; recombinant ADAM17, EDANS/DABCYL QFRET peptide cleavage; inhibition, % at 6.95 µM; 2,900 compounds, 65% hits; AID 743257;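 active = mean inhibition across replicates above the hit cutoff set in the primary screen, cut at about 8.5% in these data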;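 note: 0% = DMSO wells and 100% = marimastat wells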
The depositor's hits bear a star.

How did CC(C)C(=O)N1CCN(c2ccc(NC(=O)c3cccs3)cc2Cl)CC1 do in these assays?
Rce1 inh: inactive; PLC-beta3 inh: 2; PLCg1 inh: 8; ADAM10 inh: 11; ADAM17 inh: 9.1*; ADAM10 counter: 8; ADAM17 confirm: 6

How did CC(C)NC(=O)N(C)C[C@H]1Oc2ccc(NC(=O)Cc3ccccc3)cc2C(=O)N([C@H](C)CO)C[C@@H]1C do in these assays?
PLC-beta3 inh: 3; PLCg1 inh: 1; ADAM10 inh: 1; ADAM17 inh: 9.1*; ADAM10 counter: -9; ADAM17 confirm: 1

How did O=C1N[C@H](Cc2ccccc2)COC(=O)[C@H](Cc2ccc(F)cc2)CC/C=C/C[C@H]1CC(=O)N(CCO)Cc1ccccc1 do in these assays?
PLC-beta3 inh: -4; PLCg1 inh: -2; ADAM10 inh: 7; ADAM17 inh: 8.7*; ADAM10 counter: 21*; ADAM17 confirm: 11*

What do the screens show for `Cc1ccc(-n2nc3c(=O)n(CCCC(=O)NCc4ccccc4F)nc(C)c3c2C)cc1`?
Rce1 inh: inactive; PLC-beta3 inh: -9; PLCg1 inh: 1; ADAM10 inh: -2; ADAM17 inh: -6

Results for CCOc1ccc(-c2c(C(=O)N/N=C/C3CC=CCC3)nnn2-c2nonc2N)cc1 (stereo unspecified) ?
Rce1 inh: inactive; PLC-beta3 inh: -6; PLCg1 inh: 1; ADAM10 inh: 7; ADAM17 inh: 9.6*; ADAM10 counter: 4; ADAM17 confirm: 7

What do the screens show for `COc1cc(C(=O)NC(=S)NNC(=O)c2cnccn2)cc(OC)c1OC`?
Rce1 inh: inactive; PLC-beta3 inh: -11; PLCg1 inh: -4; ADAM10 inh: 9; ADAM17 inh: 11*; ADAM10 counter: 4; ADAM17 confirm: 3

Results for Cc1cc(C)cc(NC(=O)c2ccc(Cn3nc(C)c(Cl)c3C)o2)c1 ?
Rce1 inh: inactive; PLC-beta3 inh: 1; PLCg1 inh: -2; ADAM10 inh: 7; ADAM17 inh: 9.8*; ADAM10 counter: 21*; ADAM17 confirm: 9.5*

What do the screens show for `O=C(COC(=O)CCc1ccc(S(=O)(=O)N2CCCCC2)cc1)Nc1cccc2ccccc12`?
Rce1 inh: inactive; PLC-beta3 inh: 8; PLCg1 inh: 3; ADAM10 inh: 18; ADAM17 inh: 13*; ADAM10 counter: 26*; ADAM17 confirm: 12*

How did O=C(NNC(=O)c1ccccc1-n1cccc1)c1cncc(Br)c1 do in these assays?
PLC-beta3 inh: -8; PLCg1 inh: -1; ADAM10 inh: -9; ADAM17 inh: -2

Results for Cc1ccc(S(=O)(=O)N2CCC(C(=O)OC(C)C(=O)NCc3ccccc3)CC2)cc1C (stereo unspecified) ?
Rce1 inh: inactive; PLC-beta3 inh: -3; PLCg1 inh: 5; ADAM10 inh: 15; ADAM17 inh: 9.7*; ADAM10 counter: 7; ADAM17 confirm: 7

What do the screens show for `N#CC1=C(N)Oc2cc(Nc3ccccc3)ccc2C1c1ccncc1` (stereo unspecified)?
Rce1 inh: inactive; PLC-beta3 inh: -3; PLCg1 inh: -3; ADAM10 inh: 10; ADAM17 inh: 0

Results for CCCn1c(SCC(=O)NCCc2ccccc2)nnc1C(C)C ?
Rce1 inh: inactive; PLC-beta3 inh: -3; PLCg1 inh: -1; ADAM10 inh: -2; ADAM17 inh: -5

How did Cc1ccc2c(CN3CCCCC3)cc(=O)oc2c1C do in these assays?
Rce1 inh: inactive; PLC-beta3 inh: -9; PLCg1 inh: -8; ADAM10 inh: 0; ADAM17 inh: -3

Results for COc1cc([N+](=O)[O-])ccc1NC(=S)NNC(=O)CCC(=O)Nc1ccccc1Cl ?
Rce1 inh: inactive; PLC-beta3 inh: -8; PLCg1 inh: -2; ADAM10 inh: 10; ADAM17 inh: 3

How did CC(C)(C)c1cc(C(=O)NN)n(Cc2ccc(F)cc2)n1 do in these assays?
PLC-beta3 inh: -9; PLCg1 inh: -1; ADAM10 inh: 9; ADAM17 inh: 2

What do the screens show for `COc1ccccc1CN(C)CC(=O)Nc1cccc2ccccc12`?
PLC-beta3 inh: -4; PLCg1 inh: -1; ADAM10 inh: 5; ADAM17 inh: 2

What do the screens show for `CC(C)COC(=O)NCCOC(=O)Nc1cccc(Cl)c1`?
Rce1 inh: inactive; PLC-beta3 inh: 1; PLCg1 inh: 2; ADAM10 inh: 5; ADAM17 inh: 4

What do the screens show for `Cc1ccccc1S(=O)(=O)Cc1ccc(C(=O)N2CC(C)CC(C)C2)o1` (stereo unspecified)?
Rce1 inh: inactive; PLC-beta3 inh: 0; PLCg1 inh: -1; ADAM10 inh: -4; ADAM17 inh: 3

What do the screens show for `COC(=O)CN1C(=O)C2(C(C#N)=C(N)Oc3c2c(C)nn3-c2ccccc2)c2ccccc21` (stereo unspecified)?
Rce1 inh: inactive; PLC-beta3 inh: 1; PLCg1 inh: 4; ADAM10 inh: 4; ADAM17 inh: 13*; ADAM10 counter: -2; ADAM17 confirm: 2

Results for CC(C)(C)OC(=O)N1CCC(C(=O)Nc2cccc(C(=O)NCCCc3ccccc3)c2)CC1 ?
PLC-beta3 inh: -1; PLCg1 inh: 1; ADAM10 inh: -7; ADAM17 inh: -1

Results for Cc1ccc(NC(=S)NNC(=O)c2c([N+](=O)[O-])c(C)nn2C)cc1 ?
Rce1 inh: inactive; PLC-beta3 inh: 1; PLCg1 inh: 7; ADAM10 inh: 7; ADAM17 inh: 12*; ADAM10 counter: 25*; ADAM17 confirm: 12*

Results for C[C@H](NC(=O)c1nc[nH]c1C(=O)NCc1ccc(CNC(=O)OC(C)(C)C)cc1)C(=O)OCc1ccccc1 ?
PLC-beta3 inh: 3; PLCg1 inh: 3; ADAM10 inh: 15; ADAM17 inh: 10*; ADAM10 counter: 37*; ADAM17 confirm: 21*

Results for COc1ccc(S(=O)(=O)Nc2ccc3c(c2)C(=O)N([C@H](C)CO)C[C@H](C)[C@@H](CN(C)C(=O)Nc2ccc(C(F)(F)F)cc2)OCCCC[C@H](C)O3)cc1 ?
PLC-beta3 inh: -1; PLCg1 inh: 0; ADAM10 inh: 13; ADAM17 inh: 10*; ADAM10 counter: 39*; ADAM17 confirm: 21*

Results for COc1ccc(-c2n[nH]c(C)c2-c2ccc(Cl)cc2)c(O)c1OC ?
Rce1 inh: inactive; PLC-beta3 inh: -1; PLCg1 inh: 2; ADAM10 inh: 10; ADAM17 inh: 11*; ADAM10 counter: 22*; ADAM17 confirm: 8

What do the screens show for `CC1CCN(C(=O)CSc2nnc(-c3cccnc3)n2C2CCCCC2)CC1`?
Rce1 inh: inactive; PLC-beta3 inh: -1; PLCg1 inh: 2; ADAM10 inh: 5; ADAM17 inh: 2
